The values below come from PubChem BioAssay (Tox21).

Results filed as inconclusive are left out. Unmarked numbers belong to inactive results. Activity calls are given as the source filed them. Calls follow the shape of the full dose curve.
% is scaled to controls: 0 for no effect and ±100 for the full control effect; potency is read from the fitted curve at half-maximal effect.

Chain of Muscarinic acetylcholine receptor M1 (Homo sapiens) (P11229 whole entry, looked up): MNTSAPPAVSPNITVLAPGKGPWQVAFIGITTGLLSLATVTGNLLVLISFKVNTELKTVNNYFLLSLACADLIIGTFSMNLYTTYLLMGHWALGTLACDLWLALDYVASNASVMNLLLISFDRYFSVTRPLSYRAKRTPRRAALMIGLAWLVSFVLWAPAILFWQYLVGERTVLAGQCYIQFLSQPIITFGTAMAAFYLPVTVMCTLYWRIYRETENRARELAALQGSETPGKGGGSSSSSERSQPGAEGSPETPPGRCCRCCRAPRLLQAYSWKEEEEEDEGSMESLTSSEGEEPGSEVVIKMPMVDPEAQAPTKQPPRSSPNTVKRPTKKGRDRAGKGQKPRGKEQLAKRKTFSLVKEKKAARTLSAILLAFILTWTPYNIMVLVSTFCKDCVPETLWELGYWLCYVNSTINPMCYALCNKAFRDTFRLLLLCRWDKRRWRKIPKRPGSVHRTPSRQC

This assay concerns the target Muscarinic acetylcholine receptor M1 (Homo sapiens) (UniProt P11229). Briefly: Cholinergic receptor muscarinic 1 (CHRM1) small molecule antagonists, cell-based qHTS assay (AID 1963588). Also: nearly all actives have a fitted effect of over 40% in size. The conditions noted are these: CHRM1-CHO antagonist mode, calcium flux fluorescence; series mostly up to 61.5 µM; activity, negative = inhibition: at the top concentration. An excerpt: National Center for Advancing Translational Sciences [NCATS]
Division of Preclinical Innovation [DPI]
U.S. Environmental Protection Agency [EPA]
National Institutes of Environmental Health Sciences [NIEHS]
National Toxicology Program [NTP]
U.S. Food and Drug Administration [FDA]
The CHRM1 is a muscarinic receptor. This receptor plays a crucial role in learning and memory processes and has long been identified as a promising therapeutic target for the improvement of cognitive decline in Alzheimer's disease (AD). The CHRM1-CHO cell line stably expressing human muscarinic acetylcholine receptor M1 (CHRM1) can be used for screening agonists and antagonists of interactions between CHRM1 and its ligands. The CHRM1-CHO Calcium Flux Assay is a homogeneous fluorescence-based assay for detecting the intracellular calcium level using FDSS kinetic plate reader system.
Tox21 Assay Protocol Summary:
CHRM1-CHO cells were dispensed at 1000 cells/3uL/well in 1536-well black-clear bottom plates using a Multidrop Dispenser. After the assay plates were incubated at a 37 C/5% CO2 incubator for 18 h, 3 uL of Dye Loading Buffer was transferred to the assay plate by a Flying Reagent Dispenser. The assay plates were incubated at 37 C for 1h. For antagonist mode, 23 nL of compounds dissolved in DMSO, positive controls or DMSO only was transferred to the assay plate by a pin tool. After 5 min incubation at room temperature, 1.5 uL of acetylcholine at 50nM was added to each well. The fluorescence intensity in the plates was measured using FDSS 7000EX kinetic plate reader for 3 min at 1 sec intervals. Each test compound was measured at 15 concentrations in three independent runs.
For `Cc1ccc(N=Nc2c(O)ccc3ccccc23)c(C)c1`, the “activity, negative = inhibition” value was -8.39% [at 28.3 µM].
As for `COC(=O)CC(C(C)=O)C(=O)OC` (stereo not given), the “activity, negative = inhibition” value is 21.4%.
Turning to `CCCCCCS`, the “activity, negative = inhibition” value was 2.03%.
`Oc1ccc2cc(SSc3ccc4cc(O)ccc4c3)ccc2c1`: the Potency result was “inactive”.
Take `CC/C=C\CCOC(=O)C(C)C`: the “activity, negative = inhibition” value is 31.2%.
The same measure, in the same setting: then `CC(C)=CCCC(C)O` (stereo not given), with -6.65%; and `COc1cc(Cl)ccc1Cl`, with 23.1%.
Take `CCCCC(CC)COP(=O)(OCC(CC)CCCC)OCC(CC)CCCC` (stereo not given): the Potency entry was “inactive”.
As for `CCCCCCCCCC(C)=O`, the “activity, negative = inhibition” value was -4.12%.
On to `NCc1cccc(CN)c1`, for which the Potency was 42.1 µM (active).
Take `O=C(O)c1cccc(C(F)(F)F)c1`: the “activity, negative = inhibition” value is 17.3%.
As to `N[C@H](Cc1c[nH]c2ccccc12)C(=O)O`, the Potency entry is “inactive”.
Turning to `O=C(OCCOCCO)c1ccccc1Nc1cccc(C(F)(F)F)c1`, the “activity, negative = inhibition” value is 14.3% [at 28.3 µM].
`CN(C)CCCN(C)CCCN(C)C`: the “activity, negative = inhibition” value was -4.57%.
Consider `CC(=O)c1ccccc1N`, for which the “activity, negative = inhibition” value is 16.5%.
On the same count and under the same terms, the result for `Cc1c(I)c(=O)n(-c2ccccc2)n1C` reads 5.15% [at 28.3 µM]; that for `C/C=C(\C)C(=O)OC/C=C(\C)CCC=C(C)C`, 1.62%; that for `CC(=N\O)/C(C)=N/O`, -10.5%.
On the same count and under the same terms, the result for `FC(F)(F)/C(=N\OCC1OCCO1)c1ccc(Cl)cc1` reads -17.1%.
As to `OCC1CC2CC1C1CCC(CO)C21` (stereo not given), the “activity, negative = inhibition” value was 1.02%.
With `C1COCCO1`, the “activity, negative = inhibition” value was 11.7%.
Still for that read-out and setting: then `C=CCCCCCCCC`, with -18.6%; and `CC(=O)OCCCc1ccccc1`, with -4%; and `O=C(O)CN(CCN(CC(=O)O)CC(=O)O)CCN(CC(=O)O)CC(=O)O`, with 9.64% [at 12.6 µM].
For `O=C(O)CCCCCCCCCCCC(=O)O`, the Potency result is “inactive”.
As for `C=CCCC`, the “activity, negative = inhibition” value was 18.4%.
The same measure, in the same setting: the result for `COC(=O)Nc1ccc(Cl)c(Cl)c1` reads -12.4%; that for `C=C(C)[C@H]1CC=C(C)CC1`, 8.13%.
Take `O=S(=O)(O)c1cccc(S(=O)(=O)O)c1`: the “activity, negative = inhibition” value was -15.8%.
For `c1ccc2sc(SSN3CCOCC3)nc2c1`, the Potency result was “inactive”.
With `CC(=O)[O][Al][O]C(C)=O`, the “activity, negative = inhibition” value is -1.65%.
As for `CN1CCCC1`, the “activity, negative = inhibition” value is -4.96%.
The same measure, in the same setting: the result for `NCCN1CCNC1=O` reads 12.6%.
As for `Oc1c(Cl)ccc(Cl)c1Cl`, the Potency entry is “inactive”.
Take `CCCCCCCCCCCCCCCCBr`: the activity, negative = inhibition was -1.85% [at 12.6 µM].
As to `O=Cc1cc2ccccc2o1`, the “activity, negative = inhibition” value is -8.12%.
The same measure, in the same setting: then `NC(=O)c1ncn([C@@H]2O[C@H](CO)[C@@H](O)[C@H]2O)c1O`, with 0.2% [at 28.3 µM].
In the case of `CCOC(=O)CCC(C)=O`, the “activity, negative = inhibition” value was -5%.
Same read-out and setting: the result for `Cc1ccc(C(=O)Nc2ccc(S(=O)(=O)O)c3cc(S(=O)(=O)O)cc(S(=O)(=O)O)c23)cc1NC(=O)c1cccc(NC(=O)Nc2cccc(C(=O)Nc3cc(C(=O)Nc4ccc(S(=O)(=O)O)c5cc(S(=O)(=O)O)cc(S(=O)(=O)O)c45)ccc3C)c2)c1` reads -1.02% [at 28.3 µM].
For `CC(=O)CC(=O)Nc1ccccc1C`, the “activity, negative = inhibition” value was -6.68%.
